# PubChem BioAssay (Tox21)
# Results filed as inconclusive are left out. A number with no mark means an inactive call. Activity calls are given as the source filed them. Calls follow the shape of the dose curve; as a rule, active = well fitted cell-killing curve with a large enough effect in the repeat runs; inconclusive = weak or mixed curves, or effect the other way; inactive = flat fitted curve, though single readings scatter.
# Experiment: qHTS RealTime-Glo MT Cell Viability Assay in HEK293 cells - 0 hour (AID 1224880); also: top concentration of the series differs between compounds; nearly all actives have a fitted effect of over 45% in size
# Conditions: RealTime-Glo luminescence; series mostly up to 76.8 µM; activity change, negative = cytotoxicity: at the top concentration
# Description: U.S. Tox21 Program National Center for Advancing Translational Sciences [NCATS] NIH Chemical Genomics Center [NCGC] U.S. Environmental Protection Agency [EPA] National Institutes of Environmental Health Sciences [NIEHS] National Toxicology Program [NTP] U.S. Food and Drug Administration [FDA] Tox21 Assay Overview: Measure of cell viability is critical in the cell-base assay. Analysis of cell viability is necessary for the characterization of cell responses to cytotoxic drugs and environmental stress. A RealTime-Glo MT Cell Viability Assay to monitor cell viability in real time of continues cell culture during 40 hours of compound treatment was used to screen Tox21 10K library compounds in Hek293 cells. The RealTime-Glo MT Cell Viability Assay is a nonlytic, homogeneous, bioluminescent method to measure cell viability in real time using a simple, plate-based method. The assay involves adding NanoLuc luciferase and a cell-permeant prosubstrate to cells in culture. Viable cells reduce the proprietary prosubstrate to generate a substrate for NanoLuc luciferase. This substrate diffuses from cells into the surrounding culture medium, where it is rapidly used by the NanoLuc Enzyme to produce a luminescent signal. The signal correlates with the number of viable cells, making the assay well suited for cytotoxicity studies.
# Tox21 Assay Protocol Summary: The mixture of Hek293 cell suspension and reagents were dispensed at 600cells/6 ul/well in 1536-well tissue culture treated black solid bottom plates using a Multidrop dispenser. After the assay plates were incubated at a 37 C/5% CO2 incubator for 5 hours, 23 nL of compounds dissolved in DMSO, positive and negative controls was transferred to the assay plate by a pintool work station. The plates were incubated at 37 C for 40 hours. The luminescence intensity were measured at 0h, 8h, 16h, 24h, 32h and 40h time points using ViewLux plate reader during compound treatment.
# % is scaled to controls: 0 for no effect and ±100 for the full control effect.
Structure (SMILES),Potency,"activity change, negative = cytotoxicity"
Clc1ccc(COC(Cn2ccnc2)c2ccc(Cl)cc2Cl)cc1 (stereo not given),inactive,
COc1cc(C=O)cc2c1[C@H](COC(N)=O)[C@]1(OC(C)=O)ON2C[C@H]2[C@@H]1N2C(C)=O,,7.01%
COS(=O)(=O)c1ccc(C)cc1,,9.56%
COc1ccc([N+](=O)[O-])cc1O,,3.04% [at 35.3 µM]
N#Cc1ccccc1Cl,,-3.54%
FC(F)(F)c1cccc(C2=CCN(CCc3ccc4ccccc4c3)CC2)c1,,-0.349% [at 35.3 µM]
Clc1ccc(CSC(Cn2ccnc2)c2ccc(Cl)cc2Cl)cc1 (stereo not given),,-2.53% [at 35.3 µM]
CCCN(CC)CC1COC2(CCC(C(C)(C)C)CC2)O1 (stereo not given),,23.5%
N#CNC#N,,-5.85%
CCCN(CCC)CCc1c[nH]c2ccccc12,,-1.87%
NC(=O)CCl,,6.83%
CCc1nn(C)c(C(=O)NCc2ccc(C(C)(C)C)cc2)c1Cl,,-0.193%
Clc1ccc(CO/N=C(\Cn2ccnc2)c2ccc(Cl)cc2Cl)c(Cl)c1,,-4.37% [at 35.3 µM]
ClC1=C(Cl)[C@]2(Cl)[C@@H]3[C@@H]4C[C@@H]([C@H]5O[C@@H]45)[C@@H]3[C@@]1(Cl)C2(Cl)Cl,,-2.13%
Fc1cccc(Cl)c1CCl,,-11%
COC(=O)N(C(=O)N1COC2(C(=O)OC)Cc3cc(Cl)ccc3C2=N1)c1ccc(OC(F)(F)F)cc1 (stereo not given),,-0.852% [at 35.3 µM]
CC[C@H](C)[C@H]1O[C@]2(C=C[C@@H]1C)C[C@@H]1C[C@@H](C/C=C(\C)[C@@H](O[C@H]3C[C@H](OC)[C@@H](O[C@H]4C[C@H](OC)[C@@H](O)[C@H](C)O4)[C@H](C)O3)[C@@H](C)/C=C/C=C3\CO[C@@H]4[C@H](O)C(C)=C[C@@H](C(=O)O1)[C@]34O)O2,,7.8% [at 35.3 µM]
O=C(CCl)Nc1ccccc1,,3.51%
COC[C@H](C)N(C(=O)CCl)c1c(C)csc1C,,8.9%
[Cl][Sb]([Cl])[Cl],,-16.7%

Structure (SMILES),Potency,"activity change, negative = cytotoxicity"
O=c1[nH]c2ccccc2n1C1CCN(CCCC(c2ccc(F)cc2)c2ccc(F)cc2)CC1,inactive,
CCCCCCCCCC[N+](C)(C)CCCCCCCCCC,,5.4%
N#Cc1ccccc1N,,-0.26%
CCCCCCCCCCCCCCC(Br)C(=O)O (stereo not given),,-17.5%
O=C(O)COc1nc(Cl)c(Cl)cc1Cl,,14%
CC(C)(COCC1CO1)COCC1CO1 (stereo not given),,4.62%
CCOC(=O)C1(c2ccccc2)CCN(CCC(C#N)(c2ccccc2)c2ccccc2)CC1,,-2.84% [at 35.3 µM]
CCCCOP(=O)(CCCC)OCCCC,,-8.43%
O=[N+]([O-])c1cc(Cl)ccc1Cl,,3.63%
Clc1ccc(C(c2ccccc2Cl)C(Cl)(Cl)Cl)cc1 (stereo not given),inactive,
CC(=O)[O-].[Tl+],,0.0645%
C=COCCCl,,7.51%
Oc1ccc(C2(c3ccc(O)cc3)c3ccccc3-c3ccccc32)cc1,,-16.3%
Cn1[nH]nnc1=S,,1.32%
CC1(C)[C@H](C(=O)O[C@H](C#N)c2cccc(Oc3ccccc3)c2)[C@@H]1/C=C(\Cl)C(F)(F)F,inactive,
CC(C)(C)c1ccc(CSc2cnn(C(C)(C)C)c(=O)c2Cl)cc1,,-3.92%
Clc1ccc(-c2ccc(Cl)c(Cl)c2Cl)c(Cl)c1Cl,,7.82%
CCOCCOC(C)=O,,-14.9%
CCOc1cc(C(C)(C)C)ccc1C1COC(c2c(F)cccc2F)=N1 (stereo not given),,1.35% [at 35.3 µM]
BrCC(Br)c1ccccc1 (stereo not given),,0.465%
